# Values joined by “and” are separate entries in the source; they are usually repeats but may differ in a detail not shown here. Identical values can stand only once. Compounds without any hit were thinned out: in the full panel of roughly 83,000, 20% have a hit.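 A percent growth of 40 corresponds to 60% growth inhibition; 0 means no net growth; -100 means all cells died. Active threshold: below 10.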 Active and inactive are the calls of the source.
# Experiments:
# Assay in all cases: NCI-60 one-dose screen, 48 h (100 = growth as untreated, 0 = no growth, -100 = all killed)
# Settings in all cases: 10 µM unless noted
# HCT-15 colon = test system: HCT-15 colon
# SNB-75 CNS = test system: SNB-75 CNS
# SNB-19 CNS = test system: SNB-19 CNS
# U251 CNS = test system: U251 CNS
# PC-3 prostate = test system: PC-3 prostate
# UACC-62 melanoma = test system: UACC-62 melanoma
# LOX IMVI melanoma = test system: LOX IMVI melanoma
# SK-MEL-28 melanoma = test system: SK-MEL-28 melanoma
# SK-MEL-5 melanoma = test system: SK-MEL-5 melanoma
# HT29 colon = test system: HT29 colon
SMILES,growth (HCT-15 colon),growth (SNB-75 CNS),growth (SNB-19 CNS),growth (U251 CNS),growth (PC-3 prostate),growth (UACC-62 melanoma),growth (LOX IMVI melanoma),growth (SK-MEL-28 melanoma),growth (SK-MEL-5 melanoma),growth (HT29 colon)
CC12CCC3C(CCC4CC(O)CCC43C)C1CCC2=O (stereo not drawn),91.4% (inactive),109% (inactive),112% (inactive),95.9% (inactive),99.6% (inactive),98.9% (inactive),92% (inactive),189% (inactive),,
CN1CCc2cc3c(cc2C1O)OCO3 (stereo not drawn),98.9% (inactive) and 94% (inactive),81.1% (inactive) and 104% (inactive),123% (inactive) and 100% (inactive),90.6% (inactive) and 103% (inactive),77% (inactive) and 89.3% (inactive),34.2% (inactive) and 94.5% (inactive),71.4% (inactive) and 102% (inactive),94.7% (inactive) and 115% (inactive),-13.9% (active) and 105% (inactive),
O=[N+]([O-])c1ccc(CI)cc1,8.86% (active),96.4% (inactive),106% (inactive),,95.6% (inactive),79.6% (inactive),,104% (inactive),,
COc1cc(C2C3=C(CCCC3=O)N(CCO)c3cc4c(cc32)CCC4)cc(OC)c1OC (stereo not drawn),,99.5% (inactive),87.3% (inactive),88.3% (inactive),80.7% (inactive),67.7% (inactive),80.4% (inactive),96.9% (inactive),87.1% (inactive),71.7% (inactive)
CC1(C)C2CCC1(CS(=O)(=O)O)C(=O)C2 (stereo not drawn),91.7% (inactive) and 104% (inactive),95% (inactive) and 82.9% (inactive),101% (inactive) and 109% (inactive),90.8% (inactive) and 101% (inactive),,88.3% (inactive) and 93.2% (inactive),77.1% (inactive) and 100% (inactive),109% (inactive) and 126% (inactive),,
O=S(=O)(F)c1cccc(Cl)c1C[P+](c1ccccc1)(c1ccccc1)c1ccccc1,91.7% (inactive),81.2% (inactive),100% (inactive),,85.4% (inactive),90.2% (inactive),101% (inactive),109% (inactive),90.4% (inactive),
CCC1(CCSC#N)C(=O)NC(=O)NC1=O,99.6% (inactive),97.1% (inactive),101% (inactive),93.9% (inactive),92.5% (inactive),104% (inactive),101% (inactive),110% (inactive),100% (inactive),
CC1(C)C=Cc2c(ccc3c2[N+]([O-])=C2C3=C[C@@]34NC(=O)[C@]5(CCCN5C3=O)C[C@@H]4C2(C)C)O1,46.8% (inactive),62.1% (inactive),50.7% (inactive),35.3% (inactive),45.5% (inactive),,27.6% (inactive),71.1% (inactive),19.2% (inactive),
COC1C(O)CC(OC2CC(Oc3cc4cc5c(c(O)c4c(O)c3C)C(=O)[C@@H](OC3CC(OC4CC(OC6CC(C)(O)C(OC(C)=O)C(C)O6)C(O)C(C)O4)C(O)C(C)O3)[C@H]([C@H](OC)C(=O)[C@@H](O)[C@@H](C)O)C5)OC(C)C2OC(C)=O)OC1C (stereo partly drawn),,-61.8% (active),5.7% (active),4.79% (active),-11.5% (active),-83% (active),3.81% (active),,-93.8% (active),-23.2% (active)
Cc1cc(N(CCCl)CCCl)ccc1C=Nc1ccc(-c2csc(-c3ccccc3)n2)cc1,103% (inactive),84.6% (inactive),79.4% (inactive),85% (inactive),69.6% (inactive),58.8% (inactive),80.2% (inactive),105% (inactive),80.8% (inactive),
CC1(C)S[C@H]2CC[C@H]3OC(=O)[C@@H]1N23,106% (inactive),90.9% (inactive),101% (inactive),115% (inactive),87% (inactive),93.4% (inactive),103% (inactive),108% (inactive),111% (inactive),
N[C@@H](CCC(=O)CCl)C(=O)O,93.7% [20 µM] (inactive),66.9% [20 µM] (inactive),93.4% [20 µM] (inactive),96.5% [20 µM] (inactive),,92.1% [20 µM] (inactive),96.7% [20 µM] (inactive),103% [20 µM] (inactive),101% [20 µM] (inactive),
O=C1CCCCC1CN1CCCCC1 (stereo not drawn),99.9% (inactive),109% (inactive),108% (inactive),100% (inactive),97.8% (inactive),99.4% (inactive),95.4% (inactive),106% (inactive),104% (inactive),
CC(=O)C(N)Cc1ccccc1 (stereo not drawn),103% (inactive),86.7% (inactive),99.3% (inactive),84.2% (inactive),83.6% (inactive),92.6% (inactive),95.1% (inactive),114% (inactive),107% (inactive),
CC[C@H](C)[C@H](NC(=O)[C@H]1CCCCN1C)C(=O)N(C)[C@H](CCc1nc(C(=O)N[C@@H](Cc2ccccc2)C[C@H](C)C(=O)O)cs1)C(C)C,,28.3% (inactive),39.5% (inactive),7.98% (active),29.1% (inactive),52.2% (inactive),15.2% (inactive),59.4% (inactive),5.59% (active),-3.57% (active)
CSc1cc(/C=C(\C)[C@@H]2C[C@@H]3O[C@]3(C)CCC[C@H](C)[C@H](O)[C@@H](C)C(=O)C(C)(C)[C@@H](O)CC(=O)O2)n(CCNC(=O)OC(C)(C)C)n1,37.1% (inactive),43.9% (inactive),70.4% (inactive),67.2% (inactive),39% (inactive),,51.1% (inactive),79% (inactive),38.4% (inactive),
CO[C@H]1[C@H](O[C@@H]2C[C@@H]3C/C=C/C(=O)O[C@@H](CO)C[C@H](O)[C@@H]4C[C@H](C)[C@H](C/C=C\C=C\[C@H](C)C[C@H](C2)O3)O4)O[C@@H](C)[C@H](O)[C@H]1O,,56.7% (inactive),52.2% (inactive),40.3% (inactive),35% (inactive),61.8% (inactive),59.7% (inactive),76.1% (inactive),19.2% (inactive),66.1% (inactive)
O=C(O)c1cc([N+](=O)[O-])cc([N+](=O)[O-])c1,,86.8% (inactive),105% (inactive),91.8% (inactive),84.6% (inactive),105% (inactive),97% (inactive),106% (inactive),98% (inactive),96.6% (inactive)
C[C@]12CC[C@H]3[C@@H](C[C@@H]4SC(Nc5ccccc5)=N[C@@]45C/C(=N/O)CC[C@]35C)[C@@H]1CCC2=O,44.3% (inactive),76% (inactive),60.3% (inactive),37.5% (inactive),60.5% (inactive),,-4.53% (active),73.3% (inactive),,
CN(C)c1ccc([N+](=O)[O-])c([N+](=O)[O-])c1,110% (inactive) and 100% (inactive),93% (inactive) and 86.4% (inactive),106% (inactive) and 102% (inactive),101% (inactive) and 96.9% (inactive),105% (inactive) and 100% (inactive),97.6% (inactive) and 90.3% (inactive),93% (inactive),104% (inactive),101% (inactive) and 97% (inactive),
C[C@]12CCc3sc(Nc4ccc(F)cc4F)nc3C1=CC[C@@H]1[C@@H]2CC[C@]2(C)C(=O)CC[C@@H]12,,69.4% (inactive),74.1% (inactive),40.7% (inactive),52.9% (inactive),67.6% (inactive),-49.7% (active),84.4% (inactive),76.9% (inactive),30.1% (inactive)
N#CC(C#N)=C(C#N)C#N,,87.7% (inactive),102% (inactive),99.8% (inactive),96.8% (inactive),101% (inactive),52.3% (inactive),105% (inactive),,110% (inactive)
C[N+]1(CC#CC[N+]2(C)CCCC2)CCCC1,,88.4% (inactive),104% (inactive),107% (inactive),,99.9% (inactive),93.6% (inactive),111% (inactive),101% (inactive),101% (inactive)
C=CCOC(=O)C(Br)CC (stereo not drawn),,97.1% (inactive),109% (inactive),101% (inactive),95% (inactive),,95.8% (inactive),110% (inactive),,110% (inactive)
CN(C)[C@@H]1C(=O)C(C(N)=O)=C(O)[C@@]2(O)C(=O)C3=C(O)c4c(O)ccc(Cl)c4[C@@](C)(O)[C@H]3C[C@@H]12,,87.2% (inactive) and 84.1% (inactive),98.4% (inactive) and 97.9% (inactive),89.9% (inactive) and 103% (inactive),81.6% (inactive),72.9% (inactive) and 89.5% (inactive),86% (inactive) and 95.6% (inactive),109% (inactive) and 112% (inactive),98.9% (inactive) and 100% (inactive),85.2% (inactive) and 109% (inactive)
CCCCOC(N)=O,,88.6% (inactive),98% (inactive),106% (inactive),,,104% (inactive),112% (inactive),99.6% (inactive),107% (inactive)
Oc1ccc(O)c(Cl)c1,,72.2% (inactive) and 85.8% (inactive),111% (inactive),94.6% (inactive) and 101% (inactive),84.3% (inactive) and 94.2% (inactive),93.9% (inactive) and 101% (inactive),94.4% (inactive) and 93.9% (inactive),115% (inactive) and 122% (inactive),91.3% (inactive) and 95.2% (inactive),

# Reference: PubChem BioAssay (NCI)
